In PubChem BioAssay:
For some assays here: Potency and affinity values are given separately. Results filed as inconclusive are left out. Activity calls are given as the source filed them. Unless noted, no rule for the calls is given here.

Tests used:
[1] = resazurin metabolic signal in HepG2 cells – cell-based, resazurin fluorescence, 24 h, PK04 Diversity Set, profiling panel (AID 1172); settings: HepG2 viability, higher = more signal
[2] = budding yeast growth changes without added modifier – OD600, strain BY4716, 24 h, basal condition, primary screen (AID 1173); settings: S. cerevisiae BY4716 growth, OD600, 24 h; higher = more signal, called active from +8 up or from −8 down
[3] = viability profiling in MM1S myeloma cells – cell-based, resazurin fluorescence, basal, 24 h, PK04 Diversity Set, profiling panel (AID 1174); settings: higher = more signal, called active from +8 up or from −8 down;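 also: MM1S multiple myeloma cell line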
[4] = target: Dihydroorotate dehydrogenase (quinone), mitochondrial (Plasmodium falciparum (isolate 3D7)) (UniProt Q08210); experiment: inhibition of P. falciparum DHODH – biochemical, C-terminal His tag, absorbance 600 nm, primary screen (AID 1175); settings: PfDHODH enzyme, DCIP absorbance 600 nm; higher = more signal, called active from +8 up or from −8 down;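 also: recombinant parasite enzyme with a five histidine tag at its C terminus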
Dihydroorotate dehydrogenase (quinone), mitochondrial (Plasmodium falciparum (isolate 3D7)), sequence (Q08210 whole entry, looked up): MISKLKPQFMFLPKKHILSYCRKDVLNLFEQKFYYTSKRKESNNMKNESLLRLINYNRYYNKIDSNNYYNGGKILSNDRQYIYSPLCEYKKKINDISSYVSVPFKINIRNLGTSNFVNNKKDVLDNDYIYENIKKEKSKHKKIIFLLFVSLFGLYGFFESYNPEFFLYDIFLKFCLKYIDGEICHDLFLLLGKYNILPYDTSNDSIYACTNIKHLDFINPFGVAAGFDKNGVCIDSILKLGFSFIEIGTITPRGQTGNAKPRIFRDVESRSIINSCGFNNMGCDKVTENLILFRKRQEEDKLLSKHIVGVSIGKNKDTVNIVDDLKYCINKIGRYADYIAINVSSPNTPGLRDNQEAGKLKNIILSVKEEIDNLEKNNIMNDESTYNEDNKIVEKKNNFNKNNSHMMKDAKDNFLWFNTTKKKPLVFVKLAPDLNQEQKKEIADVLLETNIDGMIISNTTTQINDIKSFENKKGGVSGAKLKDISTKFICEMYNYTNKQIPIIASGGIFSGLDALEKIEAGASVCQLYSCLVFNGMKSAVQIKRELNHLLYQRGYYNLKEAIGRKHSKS

[5] = inhibition of PAO1 biofilm formation – strain PAO1, LB-PBS medium, absorbance 600 nm, primary screen (AID 1176); settings: P. aeruginosa PAO1 growth/biofilm, A600, 12 h; higher = more signal
[6] = growth modulation of vineyard yeast isolate – strain RM11-1a, OD600, basal, 24 h, primary screen (AID 1177);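 also: cultures grown under basal conditions with no added stressor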; settings: S. cerevisiae RM11-1a growth, OD600, 24 h; higher = more signal, called active from +8 up or from −8 down
[7] = growth of efflux-deficient E. coli DRC39 – strain DRC39, OD650, 24 h, E. coli filamentation inducers, primary screen (AID 1178);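 also: growth measured as culture turbidity by optical density at 650 nm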; settings: E. coli DRC39 acrAB, higher = more signal, called active from +8 up or from −8 down
[8] = growth of efflux-deficient E. coli DRC39 – strain DRC39, OD650, 48 h, E. coli filamentation inducers, primary screen (AID 1179);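 also: screen aims at cell division blockers that make cells filament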; settings: E. coli DRC39 delta-acrAB growth, higher = more signal, called active from +8 up or from −8 down
[9] = viability profiling in RPMI8226 myeloma cells – cell-based, resazurin fluorescence, basal, 24 h, PK04 Diversity Set, profiling panel (AID 1180); settings: higher = more signal;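 also: RPMI8826 multiple myeloma cell line at 5000 cells per well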
[10] = target: E3 ubiquitin-protein ligase XIAP (Homo sapiens) (UniProt P98170); experiment: small molecules binding XIAP protein – biophysical, small-molecule microarray, fluorescence 635 nm, primary screen (AID 1181); settings: higher = more signal;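 also: score merges 667 nm emission and signal to noise over triplicate slides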
E3 ubiquitin-protein ligase XIAP (Homo sapiens), sequence (P98170 whole entry, looked up, the tested form may be a part): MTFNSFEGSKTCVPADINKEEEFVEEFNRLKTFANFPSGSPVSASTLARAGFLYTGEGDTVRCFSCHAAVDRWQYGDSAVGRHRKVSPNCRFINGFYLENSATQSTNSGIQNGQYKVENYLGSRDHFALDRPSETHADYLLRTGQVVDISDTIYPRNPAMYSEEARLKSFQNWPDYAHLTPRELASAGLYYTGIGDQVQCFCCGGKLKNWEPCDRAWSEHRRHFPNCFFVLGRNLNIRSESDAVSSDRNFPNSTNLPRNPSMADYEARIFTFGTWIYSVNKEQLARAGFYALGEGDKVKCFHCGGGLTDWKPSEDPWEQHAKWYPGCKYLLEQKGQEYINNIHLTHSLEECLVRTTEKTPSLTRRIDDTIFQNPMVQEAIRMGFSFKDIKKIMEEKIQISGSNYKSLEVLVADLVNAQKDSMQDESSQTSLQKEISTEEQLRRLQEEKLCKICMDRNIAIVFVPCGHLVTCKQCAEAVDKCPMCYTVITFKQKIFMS

[11] = test system: XIP peptide (Xip251-270) binding; experiment: XIP fragment 251-270 binding compounds – biochemical, small-molecule microarray, fluorescence 635/667 nm, 0.1 µg/mL protein, primary screen (AID 1182); settings: fluorescent protein binding, 635 nm, higher = more signal, called active from +8 up or from −8 down
[12] = test system: XIP peptide (Xip251-270); experiment: compounds binding XIP fragment 251-270 – biochemical, small-molecule microarray, fluorescence 635/667 nm, 0.5 µg/mL protein, primary screen (AID 1183); settings: fluorescence 635 nm, higher = more signal
[13] = blood-stage malaria parasite viability loss – strain 3D7, DAPI fluorescence, 100 nL, primary screen (AID 1184);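 also: parasites grown inside human red blood cells in medium with human serum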; settings: P. falciparum 3D7 growth, 3 d, higher = more signal
[14] = target: Homeobox protein Hox-A13 (Mus musculus) (UniProt Q62424); experiment: disruptors of Hoxa13 oligonucleotide interaction – biochemical, fluorescence polarization, labeled oligonucleotide, primary screen (AID 1185); settings: Hoxa13:DNA binding, 15 min, higher = more signal, called active from +8 up or from −8 down
Homeobox protein Hox-A13 (Mus musculus), sequence (Q62424 whole entry, looked up): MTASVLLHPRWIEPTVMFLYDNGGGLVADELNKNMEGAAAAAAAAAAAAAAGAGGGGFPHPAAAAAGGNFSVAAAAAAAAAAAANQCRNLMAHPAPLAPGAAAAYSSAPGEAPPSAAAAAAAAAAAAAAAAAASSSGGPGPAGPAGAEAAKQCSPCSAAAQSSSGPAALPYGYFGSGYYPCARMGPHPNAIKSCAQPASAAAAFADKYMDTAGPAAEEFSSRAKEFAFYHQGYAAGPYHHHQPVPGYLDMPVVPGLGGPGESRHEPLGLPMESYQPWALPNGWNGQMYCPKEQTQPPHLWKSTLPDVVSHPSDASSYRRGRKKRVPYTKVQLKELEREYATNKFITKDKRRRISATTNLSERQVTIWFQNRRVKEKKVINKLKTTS

[15] = blockers of DNA damage checkpoint Chk1 activation – imaging, HeLa, hydroxyurea, phospho-Chk1 antibody, percent positive cells, primary screen (AID 1186); settings: hydroxyurea-induced phospho-Chk1 immunofluorescence imaging, higher = more signal
[16] = blockers of DNA damage checkpoint Chk1 activation – imaging, HeLa, hydroxyurea, phospho-Chk1 nuclear intensity, primary screen (AID 1187); settings: hydroxyurea-induced phospho-Chk1 immunofluorescence imaging, higher = more signal
[17] = fungal growth arrest, C. neoformans – Alamar Blue, cherry-picks, dose response (AID 686998;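 active = falling signal with fitted half-maximal potency no higher than twice the top valid tested dose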); settings: Cryptococcus neoformans growth, 24 h; series mostly up to 35 µM
[18] = C. neoformans lysis by adenylate kinase leakage – AK release luminescence, cherry-picks, dose response (AID 687000;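 active = fitted dose curve reaches 40% lysis signal rise at or below the highest valid concentration tested for that sample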;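 also: luminescent detection of adenylate kinase leaking from lysed yeast; 0% = median neutral control signal and 100% = double that signal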); settings: 4 h, 100% = twice the neutral-control signal; series mostly up to 15 µM
[19] = viability loss in HepG2 hepatoma cells – cell-based, cherry-picks, set 2, cytotoxicity control, dose response (AID 687002;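 active = a dose-response fit showing signal loss, with half-maximal concentration no higher than twice the top tested dose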); settings: ATP luminescence (CellTiter-Glo), 48 h; series mostly up to 26 µM
[20] = viability loss in HeLa cells – cell-based, ATP luminescence, cherry-pick samples, cytotoxicity control, dose response (AID 687004;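 active = a fitted half-maximal concentration no higher than twice the top valid tested dose, with signal falling as cells die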;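 also: 0% = neutral control median and -100% = staurosporine 10 µM control median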); settings: ATP luminescence (CellTiter-Glo), 48 h; series mostly up to 26 µM

## NC(=O)NCC#Cc1ccc2c(c1)[C@]1(C(=O)N2)[C@H](C(N)=O)[C@H]2C(=O)O[C@H](c3ccccc3)[C@H](c3ccccc3)N2[C@@H]1c1ccccc1OCCO
[1]
  z-score: 0.979
[2]
  z-score: -0.275 (inactive)
[3]
  z-score: 0.369 (inactive)
[4]
  composite z-score: -0.793 (inactive)
[5]
  z-score: 0.75 (inactive)
[6]
  z-score: 0.785 (inactive)
[7]
  z-score: 0.285 (inactive)
[8]
  z-score: 0.0072 (inactive)
[9]
  z-score: 0.295
[10]
  composite z-score: 0.234
[11]
  composite z-score: 0.212 (inactive)
[12]
  composite z-score: 0.473
[13]
  z-score: 0.257
[14]
  z-score: -4.44 (inactive)
[15]
  z-score: 0.113 (inactive)
[16]
  z-score: 0.158 (inactive)
[17]
  outcome: inactive
[18]
  outcome: inactive
[19]
  outcome: inactive
[20]
  outcome: inactive

## CO[C@H]1COC(=O)CC=C[C@H](C)[C@@H](OC)COC(=O)[C@H](Cc2ccccc2)NC(=O)CC=C[C@@H]1C
[1]
  z-score: 1.26
[2]
  z-score: -0.562 (inactive)
[3]
  z-score: 1 (inactive)
[4]
  composite z-score: 1.09 (inactive)
[6]
  z-score: 0.33 (inactive)
[7]
  z-score: 0.424 (inactive)
[8]
  z-score: -1.39 (inactive)
[9]
  z-score: 0.452
[10]
  composite z-score: -0.031
[11]
  composite z-score: -0.254 (inactive)
[12]
  composite z-score: -0.42
[13]
  z-score: 0.0429
[14]
  z-score: -0.426 (inactive)

## COc1cc2c(cc1OC)CN(C(=O)[C@H]1[C@@H]3C(=O)O[C@@H](c4ccccc4)[C@@H](c4ccccc4)N3[C@@H](c3ccc(O)cc3)[C@]13C(=O)Nc1ccc(C#CC4(O)CCCCCC4)cc13)CC2
[1]
  z-score: 0.496
[2]
  z-score: 0.076 (inactive)
[3]
  z-score: -0.4 (inactive)
[4]
  composite z-score: -0.543 (inactive)
[5]
  z-score: 0.89 (inactive)
[6]
  z-score: 0.087 (inactive)
[7]
  z-score: -0.463 (inactive)
[8]
  z-score: -0.794 (inactive)
[9]
  z-score: 1.15
[10]
  composite z-score: 0.364
[11]
  composite z-score: 3.38 (inactive)
[12]
  composite z-score: 0.838
[13]
  z-score: -1.51
[14]
  z-score: -1.42 (inactive)
[15]
  z-score: -0.0159 (inactive)
[16]
  z-score: 0.0808 (inactive)

## CN1C(=O)C2C=CC(C(O)c3ccc(N(C)C)cc3)N(Nc3ccc([N+](=O)[O-])cc3[N+](=O)[O-])C2C1=O (stereo unspecified)
[1]
  z-score: 0.183
[2]
  z-score: 0.111 (inactive)
[3]
  z-score: -0.355 (inactive)
[4]
  composite z-score: -0.548 (inactive)
[5]
  z-score: 0.558 (inactive)
[6]
  z-score: -0.29 (inactive)
[7]
  z-score: -0.243 (inactive)
[8]
  z-score: -0.411 (inactive)
[9]
  z-score: 0.236
[10]
  composite z-score: -0.0023
[11]
  composite z-score: 0.695 (inactive)
[12]
  composite z-score: 0.301
[13]
  z-score: 0.985
[14]
  z-score: -3.89 (inactive)
[15]
  z-score: 0.347 (inactive)
[16]
  z-score: -0.169 (inactive)

## CC1CC/C=C\[C@H]2OC34C=CCN(Cn5nnc6ccccc65)C(=O)[C@H]3N(C(C)CO)C(=O)[C@@H]4C2C(=O)O1 (stereo partly specified)
[1]
  z-score: 0.142
[2]
  z-score: -0.0496 (inactive)
[3]
  z-score: 0.035 (inactive)
[4]
  composite z-score: 0.853 (inactive)
[5]
  z-score: -0.0837 (inactive)
[6]
  z-score: 0.472 (inactive)
[7]
  z-score: 0.756 (inactive)
[8]
  z-score: 0.665 (inactive)
[9]
  z-score: 0.0911
[10]
  composite z-score: 0.282
[11]
  composite z-score: 0.205 (inactive)
[12]
  composite z-score: 0.0783
[13]
  z-score: 0.189
[14]
  z-score: -4.29 (inactive)
[15]
  z-score: -0.087 (inactive)
[16]
  z-score: -0.361 (inactive)

## C[C@H]1COC(=O)[C@H](Cc2ccccc2)NC(=O)[C@@H](C)COC(=O)[C@H](Cc2ccccc2)NC1=O
[1]
  z-score: 0.24
[2]
  z-score: -1.23 (inactive)
[3]
  z-score: 1.04 (inactive)
[4]
  composite z-score: 0.063 (inactive)
[6]
  z-score: -1.43 (inactive)
[7]
  z-score: 0.253 (inactive)
[8]
  z-score: -0.156 (inactive)
[9]
  z-score: 1.28
[10]
  composite z-score: -0.127
[11]
  composite z-score: 0.767 (inactive)
[12]
  composite z-score: 0.342
[13]
  z-score: -0.703
[14]
  z-score: 1.01 (inactive)

## CO[C@H]1COC(=O)[C@@H](C)COC(=O)[C@H](Cc2ccccc2)NC(=O)CC=C[C@H]1C
[1]
  z-score: 0.495
[2]
  z-score: -1.05 (inactive)
[3]
  z-score: 1.06 (inactive)
[4]
  composite z-score: 0.234 (inactive)
[6]
  z-score: -1.48 (inactive)
[7]
  z-score: 0.586 (inactive)
[8]
  z-score: 0.274 (inactive)
[9]
  z-score: 0.794
[10]
  composite z-score: -0.0293
[11]
  composite z-score: -0.0968 (inactive)
[12]
  composite z-score: 0.172
[13]
  z-score: -0.178
[14]
  z-score: 0.485 (inactive)

## C[C@@H]1CC[C@H]2C(=O)N3[C@@H](CC[C@@H](C)[C@@H]3c3cccc(N4CCOCC4)c3)C(=O)N2[C@H]1c1cccc(N2CCOCC2)c1
[1]
  z-score: 0.728
[2]
  z-score: -0.0109 (inactive)
[3]
  z-score: 1.04 (inactive)
[4]
  composite z-score: 0.148 (inactive)
[6]
  z-score: 1.35 (inactive)
[7]
  z-score: 0.203 (inactive)
[8]
  z-score: 0.202 (inactive)
[9]
  z-score: 1.39
[10]
  composite z-score: -0.165
[11]
  composite z-score: 0.66 (inactive)
[12]
  composite z-score: 0.705
[13]
  z-score: -0.529
[14]
  z-score: -4.07 (inactive)

## CO[C@@H]1COC(=O)CC=C[C@H](C)COC(=O)[C@H](Cc2ccccc2)NC(=O)CC=C[C@H]1C
[1]
  z-score: 0.0057
[2]
  z-score: -1.95 (inactive)
[3]
  z-score: 0.266 (inactive)
[4]
  composite z-score: 0.519 (inactive)
[6]
  z-score: -1.02 (inactive)
[7]
  z-score: 0.131 (inactive)
[8]
  z-score: -0.0502 (inactive)
[9]
  z-score: -0.094
[10]
  composite z-score: 0.0896
[11]
  composite z-score: 0.717 (inactive)
[12]
  composite z-score: 0.18
[13]
  z-score: 0.684
[14]
  z-score: -0.631 (inactive)

## CC(=O)Nc1ccc([C@H]2[C@H](C)CC[C@H]3C(=O)N4[C@@H](CC[C@@H](C)[C@@H]4c4ccc(NC(C)=O)cc4)C(=O)N32)cc1
[1]
  z-score: 1.23
[2]
  z-score: -1.08 (inactive)
[3]
  z-score: -0.269 (inactive)
[4]
  composite z-score: 0.124 (inactive)
[6]
  z-score: 0.897 (inactive)
[7]
  z-score: 1.22 (inactive)
[8]
  z-score: 0.141 (inactive)
[9]
  z-score: 0.868
[10]
  composite z-score: -0.0204
[11]
  composite z-score: 1.46 (inactive)
[12]
  composite z-score: 0.757
[13]
  z-score: 0.179
[14]
  z-score: -6.37 (inactive)
